Compound activity deposited in PubChem BioAssay by National Center for Advancing Translational Sciences (NCATS).
Shown are actives, neighbours in structure and some others; about 6.9% of the full set was active somewhere.
VDR inhibitor – Inhibitors of the vitamin D receptor (VDR): qHTS; Vitamin D3 receptor (Homo sapiens), P11473; VDR-SRC2-3 peptide fluorescence polarization, 2 h; Potency, µM, without a hit: max response, negative = inhibition, usual class: inhibitors; hit rate 0.93% among 400,000; note: % is set by controls: 0 for no effect and ±100 for the full control effect
Target sequence (P11473 whole entry, looked up): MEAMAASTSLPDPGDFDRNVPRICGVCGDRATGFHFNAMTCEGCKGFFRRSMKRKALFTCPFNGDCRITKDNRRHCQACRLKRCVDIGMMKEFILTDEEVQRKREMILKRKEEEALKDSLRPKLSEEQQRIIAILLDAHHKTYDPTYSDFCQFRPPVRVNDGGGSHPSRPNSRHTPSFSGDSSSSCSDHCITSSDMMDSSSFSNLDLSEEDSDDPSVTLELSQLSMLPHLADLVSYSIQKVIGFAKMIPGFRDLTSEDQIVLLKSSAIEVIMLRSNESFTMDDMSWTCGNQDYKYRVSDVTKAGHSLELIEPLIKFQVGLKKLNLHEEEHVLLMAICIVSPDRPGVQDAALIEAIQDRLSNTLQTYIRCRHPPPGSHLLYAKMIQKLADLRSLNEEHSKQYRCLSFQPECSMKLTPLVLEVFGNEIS
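The screen uses fluorescence polarization to detect compounds that interfere with recruitment of the SRC2-3 coactivator peptide to VDR; plates are read after 2 h at room temperature.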
L3MBTL1 inh – qHTS Assay for the Inhibitors of L3MBTL1. AlphaScreen L3MBTL1–H3K9me1 peptide binding. Potency, µM (highest dose often 57.1 µM), without a hit: at the top dose activity, negative = inhibition, most hits filed as inhibitors. hit rate 0.66% among 230,000. AID 485360, 2010; note: % is set by controls: 0 for no effect and ±100 for the full control effect; nearly all actives have a fitted effect of over 60% in size
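L3MBTL1 (50 nM) pre-complexed 30 min with biotinylated H3(1-15)K9me1 peptide (75 nM), then compounds added for 30 min at room temperature; AlphaScreen streptavidin donor/nickel chelate acceptor beads (10 ug/mL final) read after 30 min dark incubation.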
HP1b chromo inh – HTS for Inhibitors of HP1-beta Chromodomain Interactions with Methylated Histone Tails; hit rate 0.56% among 390,000; AlphaScreen HP1-beta / biotin-H3K9me3 peptide binding; Potency, µM (highest dose often 114 µM), inactives show top-dose activity change, negative = inhibition, hits mostly inhibitors; Chromobox protein homolog 1 (Homo sapiens), P83916; note: nearly all actives have a fitted effect of over 70% in size
Target sequence (P83916 whole entry, looked up): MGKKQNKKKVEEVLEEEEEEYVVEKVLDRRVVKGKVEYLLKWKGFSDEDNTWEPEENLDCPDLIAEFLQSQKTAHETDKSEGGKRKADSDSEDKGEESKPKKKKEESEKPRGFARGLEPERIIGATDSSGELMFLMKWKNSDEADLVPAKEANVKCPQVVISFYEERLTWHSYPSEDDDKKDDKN
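Compound inhibition of the preformed complex between 50 nM HP1-beta and 50 nM biotinylated H3K9me3 peptide was read by AlphaScreen. Buffer was PBS pH 7.4 with 0.01% Tween-20. Incubations ran 30 min at room temperature, with 10 ug/mL donor/acceptor beads.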
PLK1 PBD inh – qHTS for Inhibitors of PLK1-PDB (polo-like kinase 1 - polo-box domain): Primary Screen; Plk1 PBD binding of FITC phosphopeptide, fluorescence polarization; Potency, µM, without a hit: max response, negative = inhibition, hits mostly inhibitors; hit rate 2.8% among 360,000; AID 720504, 2013; note: series mostly up to about 57 µM; % is set by controls: 0 for no effect and ±100 for the full control effect; nearly all actives have a fitted effect of over 65% in size
JMJD2A Tudor – qHTS Assay for Inhibitors of JMJD2A-Tudor Domain; AlphaScreen JMJD2A-Tudor / H3K4me3 peptide binding; hit rate 4.4% among 390,000; Potency, µM (doses to about 114 µM), inactives show at the highest dose activity change, negative = inhibition, hits mostly inhibitors; note: % is set by controls: 0 for no effect and ±100 for the full control effect; nearly all actives have a fitted effect of over 50% in size
BAZ2B inh – qHTS Assay for Inhibitors of BAZ2B. Bromodomain adjacent to zinc finger domain protein 2B (Homo sapiens), Q9UIF8. AlphaScreen BAZ2B-H3K14Ac peptide displacement. Potency, µM (titrated, usually from 114 µM), inactives show at the highest dose activity change, negative = inhibition, most hits filed as inhibitors. hit rate 4.4% among 360,000; note: % is set by controls: 0 for no effect and ±100 for the full control effect; nearly all actives have a fitted effect of over 60% in size
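BAZ2B (50 nM) with biotin-H3(5-23)K14Ac peptide (50 nM) in PBS pH 7.4, 0.01% Tween-20, preformed 30 min, then compound 30 min at room temperature; top concentration 110uM. AlphaScreen streptavidin donor/nickel chelate acceptor beads (10 ug/mL final), 20 min dark, signal read.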
Active calls of the source: *; u = inconclusive; x = no result shown; [ ] = remark or other dose. Calls come from the whole dose curve; as a rule, active = well fitted curve in the direction sought with a large enough effect; inconclusive = small, poorly fitted or top-dose-only effect, or another doubt; inactive = no such curve, though single readings can be large; an effect the other way counts as inactive or inconclusive. Potency is the fitted concentration of half-maximal effect.

SMILES	VDR inhibitor	L3MBTL1 inh	HP1b chromo inh	PLK1 PBD inh	JMJD2A Tudor	BAZ2B inh
Cn1c(=S)ccc2ccccc21	-26%	-14%	u	27µM*	-14%	-22%
O=C(O)[C@H](Cc1c[nH]c2ccccc12)N1C(=O)C2=CCCC=C2C1=O	-8%	x	x	x	x	x
COCC(=O)OCC(=O)Nc1cc(C(C)(C)C)nn1-c1ccccc1	14%	x	15%	-9%	-14%	12%
Nc1cc([N+](=O)[O-])ccc1Nc1ccc(O)cc1	-27%	x	u	-29%	56µM*	32µM*
Cc1cccc(C)c1NC(=O)CNC(=O)c1ccccc1	9%	x	64%	1%	2%	2%
CC1(C)Cc2c(C#N)c(SCC(=O)c3ccccc3)nc(N3CCOCC3)c2CS1	-12%	-12%	-19%	30µM*	-19%[11.4 µM]	6%
CCOC(=O)/C(N=Nc1ccc2c(c1)OCO2)=C(\C)O	5%	x	-21%	u	50µM*	u
CCOc1ccc(S(=O)(=O)Nc2cc3c(C(=O)OCc4ccccc4)c(C)oc3c3ccccc23)cc1	-21%	x	9%	x	-11%	-3%
CCN(CC)c1ccc(S(=O)(=O)N2CCOCC2)cc1NC(=O)COC(=O)C1=COCCO1	-15%	x	57%	2%	1%	x
S=C(NCCc1ccccc1)N/N=C/C1CCCCC1	x	-10%	x	x	x	-26%
O=C(COC(=O)c1ccc(Br)o1)Nc1nc2ccccc2s1	14%	-7%	u	-8%	-27%	-6%
Cc1ccc(C)c(NC(=O)CSc2nnc(C3CCCCC3)o2)c1	1%	x	14%[57 µM]	-6%	-12%	-1%
CCCCN1C(=O)/C(=C/C=C2/CC(C)(C)CN2C)SC1=S	-18%	-9%	u	81%	u	8.9µM*
O=C1C(=Cc2ccco2)CCC1=Cc1ccco1	u	x	3.5µM*	u	3.2µM*	x
CCOC(=O)c1cnc(SC)nc1Oc1cccc(NC(=O)c2cccc(Cl)c2Cl)c1	15%	1%	42%	1%	5%	-4%
O=C(C1CCN(S(=O)(=O)c2cnc[nH]2)CC1)N(CCc1ccccc1)Cc1ccccc1	-10%	x	33%	-7%	-8%	0%
COc1ccc(CC(=O)NCc2ccc3c(c2)OCO3)cc1	5%	x	2%	24µM*	-33%[57.1 µM]	2%
O=C(O)c1ccccc1-c1ccccc1C(=O)Nc1ccc(-c2nc3cc(Cl)ccc3o2)cc1	-27%	-4%	3%[57 µM]	21µM*	-15%	-22%
COc1ccc(S(=O)(=O)N2CCC(C(=O)NC3CCCC3)CC2)cc1OC	-12%	x	38%	-2%	-1%	-1%
CCOC(=O)c1c(NC(=O)C2C3C=CC(C3)C2C(=O)O)sc2c1CCC(CC)C2 (stereo not drawn)	u	-12%	1%	27µM*	-30%	-15%
C=CCn1c(=NC(=O)CC)n(C)c2ccccc21	11%	12%	19%	1%	-14%	5%
Cc1cc(O)c(C=Nc2ccc(Cl)cn2)c(=O)o1	-19%	x	7%	-13%	32µM*	u
CCc1ccc(S(=O)(=O)c2cn(CC)c3cc(N4CCOCC4)c(F)cc3c2=O)cc1	-4%	x	37%	x	-1%	3%
CCN(C(=O)CSc1ncc2c(n1)-c1cc(Cl)ccc1N(Cc1ccccc1)S2(=O)=O)c1cccc(C)c1	-11%	x	7%	x	-13%	3%
Cc1csc(Nc2ccccc2)n1	12%	0%[11.4 µM]	-10%	30µM*	-19%	u
SMILES	VDR inhibitor	L3MBTL1 inh	HP1b chromo inh	PLK1 PBD inh	JMJD2A Tudor	BAZ2B inh
OCc1ccc(O)c2ncccc12	11%	18µM*	21%	-2%	40µM*	1.4µM*
O=[N+]([O-])c1ccc(C(=Nc2cccc3ccccc23)N2CCOCC2)cc1	-4%	-16%	u	-8%	u	50µM*
CN(C)c1ccc2c(-c3ccccc3)c3ccc(=[N+](C)C)cc-3oc2c1	45µM*	x	x	x	x	x
O=C1CN(C(=O)CNC(=O)c2ccccc2Cl)c2ccccc2N1	4%	x	15%	-10%	-11%	9%
COc1cc(C=C2C(=O)OC(C)(C)OC2=O)ccc1OCC(=O)Nc1ccccc1	-5%	1%	51%	19µM*	-3%	-38%
CC(C)(C)c1cc(C(=O)CCN2CCOCC2)cc(C(C)(C)C)c1O	50µM*	x	23%	u	-9%	2%
CCN(CC)CCCNC(=O)c1ccc2c(c1)sc1nc(-c3ccc(C)cc3)cn12	-5%	x	-10%	x	u	40µM*
CC1CCCN(S(=O)(=O)c2ccc(C(=O)Nc3nnc(C4=COCCO4)o3)cc2)C1 (stereo not drawn)	x	x	x	x	x	79µM*
COc1ccccc1C(=O)Nc1ccc2c(c1)CCCN2C(=O)c1ccccc1	u	x	u	24µM*	u	-29%
Cc1cc[n+](-c2ccccc2)c2ccccc12	84%	8%	39%	-16%	-23%	-34%
CC(C(=O)Nc1ccccc1C(=O)N1CCOCC1)N(c1ccccc1)S(C)(=O)=O (stereo not drawn)	u	7%	u	27µM*	40µM*	0%
Cc1nn(CC(=O)NCCc2ccco2)c(=O)c2nn(-c3ccccc3)c(C)c12	3%	x	4%[57 µM]	-14%	-33%	u
COc1ccc(S(=O)(=O)NC(Cc2ccccc2)C(=O)O)cc1 (stereo not drawn)	-8%	x	53%	-20%	-4%	-12%
Fc1cc2[nH]c(=S)[nH]c2c(Br)c1N1CCSCC1	-14%	x	u	27µM*	-25%	-26%
O=C(Cn1nc(CNc2ccc(Cl)cc2)[n+]2c1CCCCC2)c1ccc(Br)cc1	-1%	3%	-11%	-16%	-34%	u
CCCC(C(=O)O)n1c(O)c(C=C2N=c3ccccc3=N2)sc1=S (stereo not drawn)	-21%	-15%	-2%	u	20µM*	-32%
O=C(O)C(=O)/C(=C\c1ccsc1)c1ccc2ccccc2n1	-11%	x	5%	-25%	89µM*	-6%
